Assay results reported in PubChem BioAssay (NCI).
About 79,000 compounds went through this panel and 15% of them were active in at least one assay; those are over-represented in the sample as a whole. Calls of active or inactive are those of the source. Rule as the data show it: active = growth inhibition above about 70%; inactive = the rest.

Key:
[1] = NCI Yeast Anticancer Drug Screen. Data for the rad50 strain (AID 155);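 also: 0% = growth of vehicle-only cultures of the same strain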; settings: S. cerevisiae rad50 strain growth inhibition; at 50.0 µM; stronger effect = higher value
In short: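 Vehicle-treated cultures provide the reference for the growth inhibition reported for compound-exposed, repair-deficient yeast.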

[2] = NCI Yeast Anticancer Drug Screen. Data for the mec2-1 strain (AID 157); settings: S. cerevisiae mec2-1 strain, at 50.0 µM, stronger effect = higher value
In short: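 Cells of the genetically defined mec2-1 yeast strain are incubated with test compound. Inhibition of growth is calculated against vehicle-treated controls.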

[3] = NCI Yeast Anticancer Drug Screen. Data for the sgs1 mgt1 strain (AID 161);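 also: 0% = growth of cultures given vehicle only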; settings: S. cerevisiae sgs1 mgt1 strain, at 50.0 µM, stronger effect = higher value
In short: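 Mutant yeast exposed to compound; growth scored against vehicle-only wells.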

[4] = NCI Yeast Anticancer Drug Screen. Data for the cln2 rad14 strain (AID 165);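 also: 0% = growth equal to vehicle treated cultures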; settings: S. cerevisiae cln2 rad14 strain, at 50.0 µM, stronger effect = higher value
In short: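 The screen exposed genetically defined yeast (cln2 rad14) to test compounds and scored growth inhibition relative to vehicle-treated controls.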

[5] = NCI Yeast Anticancer Drug Screen. Data for the bub3 strain (AID 167); settings: S. cerevisiae bub3 mutant strain, at 50.0 µM, stronger effect = higher value
In short: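 Mutant yeast screening strain plus compound; vehicle-treated cultures serve as the 0% inhibition reference.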

[6] = NCI Yeast Anticancer Drug Screen. Data for the mlh1 rad18 strain (AID 175); settings: S. cerevisiae mlh1 rad18 strain growth inhibition; at 50.0 µM; stronger effect = higher value
In short: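 Compound-treated yeast growth, normalised to vehicle controls. Strain bears defined DNA repair mutations.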

Structure (SMILES) | growth inhibition [1] | growth inhibition [2] | growth inhibition [3] | growth inhibition [4] | growth inhibition [5] | growth inhibition [6]
CCCCCCCCSP(SCCCCCCCC)SCCCCCCCC | -11.8% (inactive) | -0.1% (inactive) | -25.3% (inactive) | 2.7% (inactive) | 1.25% (inactive) | 0.9% (inactive)
O=[As](O)(O)c1ccc(N=Nc2ccc([As](=O)(O)O)cc2)cc1 | -0.35% (inactive) | 11.1% (inactive) | -15.9% (inactive) | 6.8% (inactive) | -22.5% (inactive) | -16.6% (inactive)
CC(Cc1cccc2c1Nc1ccccc1S2)N(C)CCO (stereo not given) | -60.2% (inactive) | -40.5% (inactive) | -28.6% (inactive) | -5.25% (inactive) | -25.4% (inactive) | -30.1% (inactive)
CNC(=O)c1[nH]cnc1/N=N/N(C)N | 85.2% (active) | 91.8% (active) | 90.5% (active) | 87.9% (active) | 89% (active) | 89.3% (active)
CCOP(O)(=S)OCC.[Sm] | 1.65% (inactive) | -14.6% (inactive) | -7.65% (inactive) | -43.1% (inactive) | -17.9% (inactive) | -15.8% (inactive)
CN1CN(c2ccccc2)C2(CCN(CCC3COc4ccccc4O3)CC2)C1=O (stereo not given) | -15.4% (inactive) | -10.3% (inactive) | -10.1% (inactive) | -1.4% (inactive) | -4.45% (inactive) | -1.35% (inactive)
Nc1nnc(N)n1N | 15.8% (inactive) | -21.2% (inactive) | -8.15% (inactive) | -20.3% (inactive) | 1.5% (inactive) | -1.65% (inactive)
c1ccc2sc(SNC3CCCCC3)nc2c1 | -29.7% (inactive) | -65.1% (inactive) | -60.1% (inactive) | -128% (inactive) | 13.6% (inactive) | 2.4% (inactive)
Cn1cnc([N+](=O)[O-])c1[Se]c1nc(N)nc2nc[nH]c12 | -24.1% (inactive) | -12% (inactive) | -26.8% (inactive) | 15.2% (inactive) | -7.65% (inactive) | -17.9% (inactive)
CC(=N\[O-])/C(C)=N/[O-].CC(=N\[O-])/C(C)=N/[O-].[Cu+2] | 42.8% (inactive) | 22.9% (inactive) | 15% (inactive) | -18.9% (inactive) | 33.5% (inactive) | 29.2% (inactive)
CCC(C)OC(=O)Nc1cccc(OC(=O)NC)c1 (stereo not given) | 4.75% (inactive) | -22.6% (inactive) | -2.1% (inactive) | -2.15% (inactive) | -1.6% (inactive) | -0.3% (inactive)
CC(C)N1C(=O)NC(=O)C2(CCCC2)C1=O | -2.15% (inactive) | 3.05% (inactive) | -1.5% (inactive) | -28.4% (inactive) | -12.6% (inactive) | -2.5% (inactive)
Clc1cccc(Cl)c1CBr | 23.1% (inactive) | -19.1% (inactive) | 19.3% (inactive) | 15.8% (inactive) | 15.3% (inactive) | 10.1% (inactive)
O=C1OC(C(O)CO)C(O)=C1OC[N+]1(CCCl)CCN(CCCl)CC1 (stereo not given) | 11.8% (inactive) | 12.7% (inactive) | 4.9% (inactive) | 4.7% (inactive) | 10.3% (inactive) | 9.4% (inactive)
CC(C)(C#N)O[N+](=O)[O-] | 0.1% (inactive) | 7.3% (inactive) | -4.7% (inactive) | -16.8% (inactive) | -0.7% (inactive) | 0.2% (inactive)
N#CCc1ccc(CC#N)cc1 | 14.1% (inactive) | -10.6% (inactive) | -2.8% (inactive) | 16.6% (inactive) | -5.1% (inactive) | 1.45% (inactive)
CCC1CN(CC(=O)c2ccc(Br)cc2)CCO1 (stereo not given) | 5.4% (inactive) | 3.35% (inactive) | 39.9% (inactive) | 20.6% (inactive) | 48.6% (inactive) | 25% (inactive)
CC1C(C)(C)P(=O)(Oc2cccc3cccnc23)C1(C)C (stereo not given) | 83.3% (active) | 64.7% (inactive) | 84.5% (active) | 64.6% (inactive) | 99% (active) | 57.2% (inactive)
NC(=O)Nc1ccc([As]=O)cc1 (stereo not given) | 8% (inactive) | -5.7% (inactive) | -1.3% (inactive) | 11.5% (inactive) | -15.2% (inactive) | 2.65% (inactive)
O=C([O-])C(=O)[O-].[Co+3].[NH2-].[NH2-].[NH2-].[NH2-].[O-][Cl+3]([O-])([O-])O | 18.5% (inactive) | 21.9% (inactive) | 13.2% (inactive) | 15.7% (inactive) | 18.1% (inactive) | 36.8% (inactive)
Nc1nnnn1CCO | -4.7% (inactive) | -13% (inactive) | -17% (inactive) | 6.4% (inactive) | -13.1% (inactive) | -13.1% (inactive)
CP1(=S)CCC2=C1CCc1cc(O)ccc12 (stereo not given) | 14.4% (inactive) | -31.8% (inactive) | 0.4% (inactive) | -29.8% (inactive) | -3.65% (inactive) | 21.4% (inactive)
O=P(c1ccccc1)(c1ccccc1)c1ccccc1.O=P(c1ccccc1)(c1ccccc1)c1ccccc1.O=S(=O)(O)O.[Fe] | -8.3% (inactive) | 3.45% (inactive) | 9.35% (inactive) | 17.6% (inactive) | 23.6% (inactive) | 8.2% (inactive)

Structure (SMILES) | growth inhibition [1] | growth inhibition [2] | growth inhibition [3] | growth inhibition [4] | growth inhibition [5] | growth inhibition [6]
CN1CCCC(C(=O)c2ccccc2)C1 (stereo not given) | 0.45% (inactive) | -5.1% (inactive) | -0.3% (inactive) | -18.9% (inactive) | -4.95% (inactive) | 3.75% (inactive)
Nc1nc(=S)nc(N)[nH]1 | 21.6% (inactive) | 11.2% (inactive) | -7.9% (inactive) | -18.5% (inactive) | 14.6% (inactive) | -2.5% (inactive)
Clc1ccc(C(Cl)(Cl)Cl)c(Cl)c1 | 9% (inactive) | 6.35% (inactive) | -9.3% (inactive) | -15.8% (inactive) | 17.9% (inactive) | 20.4% (inactive)
N#CC(C#N)=Cc1ccccc1O | -8.35% (inactive) | -2.35% (inactive) | -1.95% (inactive) | -5.95% (inactive) | -19.8% (inactive) | -9.7% (inactive)
CC(C)N(C(C)C)[PH+]1O[PH+](N(C(C)C)C(C)C)O[PH+](N(C(C)C)C(C)C)O[PH+](N(C(C)C)C(C)C)O[PH+](N(C(C)C)C(C)C)O1.[C-]#[O+].[C-]#[O+].[C-]#[O+].[C-]#[O+].[C-]#[O+].[C-]#[O+].[C-]#[O+].[Cr].[Cr] (stereo not given) | 17.7% (inactive) | -5.45% (inactive) | -14.5% (inactive) | -0.75% (inactive) | 2.8% (inactive) | -3.8% (inactive)
Nc1ccc2c(c1)Oc1ccc(N)cc1O2 | -22.8% (inactive) | 1.2% (inactive) | 0.7% (inactive) | 15.1% (inactive) | -6.2% (inactive) | 5.15% (inactive)
COc1cc(C(O)CN)cc(OC)c1OC (stereo not given) | -12.9% (inactive) | 2.2% (inactive) | -6.55% (inactive) | -7.35% (inactive) | -3.35% (inactive) | -6.8% (inactive)
COP(=O)(OC)C(C)(C)NC(=O)NC(F)(F)F | -1.9% (inactive) | -14.9% (inactive) | -24.6% (inactive) | 28.9% (inactive) | 11.1% (inactive) | -4.25% (inactive)
CCCCC[CH2][Sn](=[O])[CH2]CCCCC | 8.25% (inactive) | 3.35% (inactive) | -9.4% (inactive) | -24.6% (inactive) | 6.8% (inactive) | -11.4% (inactive)
CC1(C)N=C(N)N=C(N)N1c1ccc(CCc2ccc(S(=O)(=O)F)cc2Cl)c(Cl)c1 | 99.4% (active) | 99.7% (active) | 99.7% (active) | 81.5% (active) | 99.2% (active) | 99.5% (active)
CCOP(=O)(OCC)O/N=C(/c1ccccc1)C(C)C | 25.4% (inactive) | 4.85% (inactive) | 19.9% (inactive) | 10.3% (inactive) | -0.1% (inactive) | 2.4% (inactive)
CCCCCCCCCCNP(=O)(Oc1ccccc1)Oc1ccccc1 | -21.8% (inactive) | 4.05% (inactive) | -16.4% (inactive) | -24.5% (inactive) | -4.75% (inactive) | -23.9% (inactive)
C=CCP(c1ccccc1)c1ccccc1 | -2% (inactive) | -3.75% (inactive) | -8.65% (inactive) | 8% (inactive) | 9.1% (inactive) | -13.5% (inactive)
CC(C)(C)[CH2][Sn]([Cl])([CH2]C(C)(C)C)[CH2]C(C)(C)C | 99% (active) | 99.3% (active) | 21.8% (inactive) | 99% (active) | 99.2% (active) | 99% (active)
COc1ccc(C(CC(=O)O)CC(=O)N(CCCl)CCCl)cc1C (stereo not given) | 64% (inactive) | 25.6% (inactive) | 17% (inactive) | 27.1% (inactive) | 63.7% (inactive) | 24.4% (inactive)
CCOC(=O)C1C(=O)NC2CCC(=O)CC21c1ccc2c(c1)OCO2 (stereo not given) | 10.7% (inactive) | -9.5% (inactive) | -1.8% (inactive) | -3.55% (inactive) | 23.9% (inactive) | 11.2% (inactive)
Cc1cc(C)cc(OP(=O)(Oc2cc(C)cc(C)c2)Oc2cc(C)cc(C)c2)c1 | -13.3% (inactive) | -24.6% (inactive) | 5.45% (inactive) | -3.65% (inactive) | 1.7% (inactive) | -5.25% (inactive)
Cc1cc(C)n(/C(N)=N/[N+](=O)[O-])n1 | -15.3% (inactive) | -18.9% (inactive) | 3.6% (inactive) | 12.6% (inactive) | 21.6% (inactive) | 15.2% (inactive)
CNN(C)P(=O)(Oc1ccccc1)N(C)NC | 5.5% (inactive) | -7.3% (inactive) | -9.15% (inactive) | 7.9% (inactive) | -2.1% (inactive) | -5.15% (inactive)
Cc1ccc(C(O)(c2ccc(C)cc2)c2ccccn2)cc1 | -6.65% (inactive) | 16.9% (inactive) | -7% (inactive) | -13.8% (inactive) | 9.45% (inactive) | -35% (inactive)
CC(=O)CCC(=O)O.[Ni] | -37.5% (inactive) | 0.2% (inactive) | -7.45% (inactive) | -27.4% (inactive) | -7.65% (inactive) | 1.9% (inactive)
[CH3][Sb]1([Cl])[CH2]CCC[CH2]1 | 0.5% (inactive) | 32.9% (inactive) | 11.1% (inactive) | -6.1% (inactive) | 32% (inactive) | 36.2% (inactive)
